# In PMC5700166:
# Residue numbers refer to the chain shown, from its start.
# Columns and labels:
# Assay in all cases: protein-binding microarray (PBM); PBM: ~300 nM protein, 6 mM HEPES pH 7.8, 80 mM KCl, 0.5 mM EDTA, 0.5 mM EGTA, 6% glycerol, 35 ng/ul poly-dIdC, 1% milk, 1 h, room temperature; Ap Aiptasia and Nv Nematostella (sea anemones) / Co Capsaspora / Aq Amphimedon (sponge) / Dm Drosophila / Hu human; RHD is the Rel homology domain; high values mean tight binding
# Settings in all cases: dsDNA, one strand shown
# [1] = molecular target: T1, GST-Nv-NF-kB (Cys allele) (Nematostella vectensis, UniProt E5G601 2-411)
# T1 sequence: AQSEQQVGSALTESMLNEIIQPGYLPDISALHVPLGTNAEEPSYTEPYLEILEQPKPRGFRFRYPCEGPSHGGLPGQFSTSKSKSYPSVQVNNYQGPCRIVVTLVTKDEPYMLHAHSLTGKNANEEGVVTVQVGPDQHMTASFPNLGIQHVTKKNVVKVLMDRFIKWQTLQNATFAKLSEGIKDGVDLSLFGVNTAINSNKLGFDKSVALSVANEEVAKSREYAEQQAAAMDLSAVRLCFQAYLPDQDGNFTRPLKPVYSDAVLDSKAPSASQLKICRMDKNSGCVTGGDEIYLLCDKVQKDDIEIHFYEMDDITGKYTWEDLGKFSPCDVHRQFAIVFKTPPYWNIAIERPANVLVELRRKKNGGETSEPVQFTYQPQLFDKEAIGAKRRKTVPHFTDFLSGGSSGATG
# [2] = molecular target: T2, GST-Dm-Relish (Drosophila melanogaster, UniProt Q94527 99-473)
# T2 sequence: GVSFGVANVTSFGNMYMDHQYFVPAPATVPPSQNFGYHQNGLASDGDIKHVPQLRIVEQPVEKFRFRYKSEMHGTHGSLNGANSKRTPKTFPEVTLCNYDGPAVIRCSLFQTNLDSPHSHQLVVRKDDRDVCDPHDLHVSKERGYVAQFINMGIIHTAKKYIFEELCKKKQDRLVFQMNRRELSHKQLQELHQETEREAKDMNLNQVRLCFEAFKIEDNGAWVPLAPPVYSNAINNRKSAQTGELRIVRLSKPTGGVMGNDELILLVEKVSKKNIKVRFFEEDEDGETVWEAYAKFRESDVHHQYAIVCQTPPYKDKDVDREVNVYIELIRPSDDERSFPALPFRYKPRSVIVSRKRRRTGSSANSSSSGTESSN
# [3] = molecular target: T3, GST-Aq-NF-kB (Amphimedon queenslandica, UniProt A9Y5G7 2-389)
# T3 sequence: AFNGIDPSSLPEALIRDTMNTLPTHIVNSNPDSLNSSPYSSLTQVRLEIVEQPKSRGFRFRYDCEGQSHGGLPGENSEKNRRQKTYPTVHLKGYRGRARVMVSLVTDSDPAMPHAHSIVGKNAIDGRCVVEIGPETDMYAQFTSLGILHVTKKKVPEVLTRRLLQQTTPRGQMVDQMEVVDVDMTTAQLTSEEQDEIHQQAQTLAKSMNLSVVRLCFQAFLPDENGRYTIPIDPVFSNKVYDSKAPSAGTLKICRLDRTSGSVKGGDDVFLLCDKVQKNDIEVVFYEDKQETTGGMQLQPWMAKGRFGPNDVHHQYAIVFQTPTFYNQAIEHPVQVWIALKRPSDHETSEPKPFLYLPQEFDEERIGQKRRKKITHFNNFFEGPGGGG
# [4] = molecular target: T4, GST-Co-NF-kB (Capsaspora owczarzaki, UniProt F1ARL5 200-546)
# T4 sequence: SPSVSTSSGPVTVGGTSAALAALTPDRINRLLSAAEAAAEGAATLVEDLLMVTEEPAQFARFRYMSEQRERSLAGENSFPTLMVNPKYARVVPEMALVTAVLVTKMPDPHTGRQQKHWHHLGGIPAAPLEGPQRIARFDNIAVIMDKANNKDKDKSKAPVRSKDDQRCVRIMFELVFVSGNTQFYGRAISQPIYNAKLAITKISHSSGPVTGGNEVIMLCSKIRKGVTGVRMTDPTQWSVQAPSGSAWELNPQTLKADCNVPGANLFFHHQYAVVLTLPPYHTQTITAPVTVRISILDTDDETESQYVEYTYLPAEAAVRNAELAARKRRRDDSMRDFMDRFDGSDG
# [5] = molecular target: T5, GST-Nv-NF-kB (Ser allele) (Nematostella vectensis, UniProt A7UNT2 2-411)
# T5 sequence: T1 sequence with Q21R, C66S, S207N, E215Q, V217A, E225K, A268E, D399E
sequence,measurement,setting,value
CCGATTAACATCAAGGAAAAACCTGATGTTAATCGGGTCTTGATTCGCTTGACGCTGCTG,binding signal,[1],1.07 z-score
same,binding signal,[2],2.61 z-score
same,binding signal,[3],3.09 z-score
CCGATTAACATCACATGTGGGAATGATGTTAATCGGGTCTTGATTCGCTTGACGCTGCTG,binding signal,[1],1.34 z-score
same,binding signal,[4],2.62 z-score
same,binding signal,[3],2.05 z-score
CCGATTAACATCAGGATTTTACCTGATGTTAATCGGGTCTTGATTCGCTTGACGCTGCTG,binding signal,[1],2.01 z-score
same,binding signal,[2],3.21 z-score
same,binding signal,[3],3.66 z-score
CCGATTAACATCATTATGGGAAATGATGTTAATCGGGTCTTGATTCGCTTGACGCTGCTG,binding signal,[1],2.63 z-score
same,binding signal,[4],2.21 z-score
same,binding signal,[3],1.44 z-score
CCGATTAACATCAGGAATCTACCTGATGTTAATCGGGTCTTGATTCGCTTGACGCTGCTG,binding signal,[1],1.61 z-score
same,binding signal,[2],2.24 z-score
same,binding signal,[3],3.42 z-score
CCGATTAACATCAGGGATCGCCCTGATGTTAATCGGGTCTTGATTCGCTTGACGCTGCTG,binding signal,[1],1.19 z-score
same,binding signal,[2],3.26 z-score
same,binding signal,[3],4.24 z-score
CCGATTAACATCAAAATATTCCGTGATGTTAATCGGGTCTTGATTCGCTTGACGCTGCTG,binding signal,[4],1.07 z-score
same,binding signal,[3],1.1 z-score
CCGATTAACATCAGGAAAAGTCCTGATGTTAATCGGGTCTTGATTCGCTTGACGCTGCTG,binding signal,[1],1.25 z-score
same,binding signal,[2],2.98 z-score
same,binding signal,[3],3.07 z-score
CCGATTAACATCAATTCCCAACATGATGTTAATCGGGTCTTGATTCGCTTGACGCTGCTG,binding signal,[1],2.32 z-score
same,binding signal,[4],1.84 z-score
same,binding signal,[3],1.17 z-score
CCGATTAACATCAGGAATGTACCTGATGTTAATCGGGTCTTGATTCGCTTGACGCTGCTG,binding signal,[1],1.98 z-score
same,binding signal,[2],4.93 z-score
same,binding signal,[3],3.14 z-score
CCGATTAACATCAGACATGGGAATGATGTTAATCGGGTCTTGATTCGCTTGACGCTGCTG,binding signal,[1],1.46 z-score
same,binding signal,[4],2.4 z-score
same,binding signal,[3],1.94 z-score
CCGATTAACATCAGGAAGTTACCTGATGTTAATCGGGTCTTGATTCGCTTGACGCTGCTG,binding signal,[1],1.29 z-score
same,binding signal,[5],1.31 z-score
same,binding signal,[2],2.36 z-score
same,binding signal,[3],2.57 z-score
CCGATTAACATCACCCATGGGAATGATGTTAATCGGGTCTTGATTCGCTTGACGCTGCTG,binding signal,[1],1.13 z-score
same,binding signal,[4],2.05 z-score
same,binding signal,[2],1.03 z-score
same,binding signal,[3],2.51 z-score
CCGATTAACATCAAAAATTCCACTGATGTTAATCGGGTCTTGATTCGCTTGACGCTGCTG,binding signal,[2],2.3 z-score
same,binding signal,[3],1.44 z-score
CCGATTAACATCAAAGGAATTTCTGATGTTAATCGGGTCTTGATTCGCTTGACGCTGCTG,binding signal,[2],1.13 z-score
same,binding signal,[3],1.12 z-score
CCGATTAACATCAGGAAAGTCCATGATGTTAATCGGGTCTTGATTCGCTTGACGCTGCTG,binding signal,[2],3.2 z-score
same,binding signal,[3],3.71 z-score
CCGATTAACATCAGGGATGCCCATGATGTTAATCGGGTCTTGATTCGCTTGACGCTGCTG,binding signal,[2],6.66 z-score
same,binding signal,[3],2.22 z-score
CCGATTAACATCACGGCCTTTCCTGATGTTAATCGGGTCTTGATTCGCTTGACGCTGCTG,binding signal,[2],1.05 z-score
same,binding signal,[3],1.82 z-score
CCGATTAACATCACGGGATGTACTGATGTTAATCGGGTCTTGATTCGCTTGACGCTGCTG,binding signal,[2],5.98 z-score
same,binding signal,[3],1.26 z-score
CCGATTAACATCAGGACTTTCCATGATGTTAATCGGGTCTTGATTCGCTTGACGCTGCTG,binding signal,[2],3.27 z-score
same,binding signal,[3],4.23 z-score
CCGATTAACATCAGGAATTTACATGATGTTAATCGGGTCTTGATTCGCTTGACGCTGCTG,binding signal,[2],5.41 z-score
same,binding signal,[3],1.28 z-score
CCGATTAACATCAAAAATTCCTATGATGTTAATCGGGTCTTGATTCGCTTGACGCTGCTG,binding signal,[2],1.74 z-score
same,binding signal,[3],1.2 z-score
CCGATTAACATCAGGAAATCCACTGATGTTAATCGGGTCTTGATTCGCTTGACGCTGCTG,binding signal,[2],2.24 z-score
same,binding signal,[3],1.15 z-score
CCGATTAACATCAAAGGATTTCCTGATGTTAATCGGGTCTTGATTCGCTTGACGCTGCTG,binding signal,[2],1.74 z-score
same,binding signal,[3],1.01 z-score
CCGATTAACATCAAAGGAATTCCTGATGTTAATCGGGTCTTGATTCGCTTGACGCTGCTG,binding signal,[2],3.78 z-score
same,binding signal,[3],2.38 z-score
CCGATTAACATCACAAAATTTCCTGATGTTAATCGGGTCTTGATTCGCTTGACGCTGCTG,binding signal,[2],1.74 z-score
same,binding signal,[3],1.72 z-score
CCGATTAACATCAAGGAAACTCCTGATGTTAATCGGGTCTTGATTCGCTTGACGCTGCTG,binding signal,[2],1.12 z-score
same,binding signal,[3],2.64 z-score
CCGATTAACATCACGAAAATTCCTGATGTTAATCGGGTCTTGATTCGCTTGACGCTGCTG,binding signal,[2],1.12 z-score
same,binding signal,[3],1.41 z-score
CCGATTAACATCACGGAATTCCATGATGTTAATCGGGTCTTGATTCGCTTGACGCTGCTG,binding signal,[2],1.4 z-score
same,binding signal,[3],1.3 z-score
